MCF10A rerep = A quantitative high throughput screen for small molecules that induce DNA re-replication in MCF 10a normal breast cells | AID 624296, 2012 | 350,000 tested, 2.9% active | MCF 10A DNA re-replication, Hoechst nuclear intensity, 48 h | Potency, µM (doses to about 46.1 µM), for the others: at the highest dose activity, positive = re-replication, hits mostly activators; also: potency is read from the fitted curve at half-maximal effect; % of control where 0% means no effect; nearly all actives have a fitted effect of over 50% in size
SW480 rereplic = A quantitative high throughput screen for small molecules that induce DNA re-replication in SW480 colon adenocarcinoma cells | SW480 DNA re-replication, Hoechst DNA content imaging, 48 h | 340,000 tested, 1.8% active | Potency, µM (highest dose often 46.1 µM), without a hit: top-dose re-replication activation, actives largely listed as activators; also: potency is read from the fitted curve at half-maximal effect; % of control where 0% means no effect; nearly all actives have a fitted effect of over 55% in size
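Per well, 250 cells were exposed to pinned compound for 48 hr. Nuclear DNA was visualised with Hoechst (40 min, 37 C) and total object intensity recorded by fluorescence scanning.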
TDP1 cell CPT = qHTS for Inhibitors of human tyrosyl-DNA phosphodiesterase 1 (TDP1): qHTS in cells in presence of CPT | chicken DT40 Tdp1-/-;hTDP1 cells + 20 nM CPT, ATP luminescence, 48 h | Potency, µM (top dose mostly 46.2 µM), without a hit: at the highest dose activity change, negative = growth inhibition, actives largely listed as inhibitors | 420,000 tested, 12% active; also: potency is read from the fitted curve at half-maximal effect; % is scaled to controls: 0 for no effect and ±100 for the full control effect; nearly all actives have a fitted effect of over 55% in size
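Cell growth measured by CellTiter-Glo luminescence after a minimum 48 h, 37 C compound exposure with 20 nM CPT in Tdp1-knockout DT40 cells stably expressing hTDP1, seeded 400/well; qHTS titration format.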
IL-1B inflam inh = qHTS for Inhibitors of Inflammasome Signaling: IL-1-beta AlphaLISA Primary Screen; THP-1 LPS/ATP IL-1B secretion, AlphaLISA, 16 h; stronger effect = lower value; activity change, % at 57.5 µM; 360,000 tested, 4.7% active; in the data active = activity change below about -50%; inconclusive = mostly about -30% to -49%; also: % is scaled to controls: 0 for no effect and ±100 for the full control effect
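THP-1 cells pretreated 1 hr with compounds (up to 57.5 uM final), then stimulated with LPS (250 ng/mL final) plus ATP (1.25 mM final); secreted IL-1B measured by AlphaLISA after 16 hr, decreased signal indicating inhibition.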
Chronic BCR inh = qHTS Assay to Find Inhibitors of Chronic Active B-Cell Receptor Signaling; 340,000 tested, 0.05% active; ABC-DLBCL IkBa-CBG/CBR reporter, luminescence ratio, 4 h; Potency, µM (highest dose often 46.1 µM), inactives show top-dose activity change, negative = inhibition, hits mostly inhibitors; active = well fitted inhibition curve with a large enough effect in the signal ratio, with a control signal flat, not every such curve was filed as active; inconclusive = small, poorly fitted or top-dose-only effect, or effect the other way, or a change in a side signal; the % refers to the signal ratio;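 also: potency is read from the fitted curve at half-maximal effect; plate controls were basal doxycycline-induced cells for no effect and cells given 10 µM MG132 for full effect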
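TMD8 ABC-DLBCL cells carrying doxycycline-inducible green luciferase fused to IkappaBalpha plus unfused red luciferase were exposed to compounds (up to 46 uM) for 4 hrs at 37C. Activity came from the overlap-corrected green/red luminescence ratio.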
DT40 TDP1 no CPT = qHTS for Inhibitors of human tyrosyl-DNA phosphodiesterase 1 (TDP1): qHTS in cells in absence of CPT; Potency, µM (series often up to 46.2 µM), for inactives: top-dose activity change, negative = growth inhibition, hits mostly inhibitors; DT40 Tdp1-/- hTDP1 cells, no CPT, ATP luminescence, 48 h; 420,000 tested, 15% active; also: potency is read from the fitted curve at half-maximal effect; % is scaled to controls: 0 for no effect and ±100 for the full control effect; nearly all actives have a fitted effect of over 55% in size
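Growth kinetics read by CellTiter-Glo luminescence after ≥48 hr at 37 °C. Cells: DT40 Tdp1-/- stably carrying human TDP1, 400 per well, compound exposure in the absence of CPT (DMSO vehicle).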
The depositor's hits bear a star. Hits are enriched below; roughly 19% of the tested compounds scored in any of these assays. Unless noted, calls follow the shape of the dose curve; as a rule, active = well fitted curve in the direction sought with a large enough effect; inconclusive = small, poorly fitted or top-dose-only effect, or another doubt; inactive = no such curve, though single readings can be large; an effect the other way counts as inactive or inconclusive.

For CC(=O)N1CCc2cc(S(=O)(=O)NC(CC(C)C)C(=O)NCCc3cccc(C)c3)ccc21 (configuration not stated) the results were TDP1 cell CPT 2% and DT40 TDP1 no CPT -7%.
For COc1ccc(CNc2ccc(S(N)(=O)=O)cc2)c(OC)c1OC the results were MCF10A rerep -9%, SW480 rereplic -5%, TDP1 cell CPT -24%, IL-1B inflam inh -4, Chronic BCR inh -8% and DT40 TDP1 no CPT -8%.
For Cn1nc(C(=O)N2CCN(C(c3ccccc3)c3ccccc3)CC2)c2ccccc2c1=O the results were MCF10A rerep 10%, SW480 rereplic -2%, TDP1 cell CPT 23µM*, IL-1B inflam inh -3, Chronic BCR inh 0% and DT40 TDP1 no CPT inconclusive.
Screening O=C(CN1CCCc2ccccc21)N/N=C/c1ccccc1 returned MCF10A rerep 4%, SW480 rereplic -22%, TDP1 cell CPT inconclusive, IL-1B inflam inh 18, Chronic BCR inh 0% and DT40 TDP1 no CPT 16µM*.
COc1cc(/C=N/N(C)c2ccccc2)ccc1O was read as MCF10A rerep 11%, SW480 rereplic -4%, TDP1 cell CPT -29%, IL-1B inflam inh inconclusive, Chronic BCR inh inconclusive and DT40 TDP1 no CPT -6%.
For O=[N+]([O-])c1nn(-c2ccc3c(c2)OCCO3)n(O)c1=Nc1ccc(Cl)cc1 the results were MCF10A rerep 19%, SW480 rereplic 6%, TDP1 cell CPT 23µM*, IL-1B inflam inh inconclusive, Chronic BCR inh -19% and DT40 TDP1 no CPT 16µM*.
Screening CCc1ccc(N2CC(C(=O)OCC(=O)Nc3ccc([N+](=O)[O-])cc3)CC2=O)cc1 (configuration not stated) returned MCF10A rerep 6%, SW480 rereplic -2%, TDP1 cell CPT 3%, IL-1B inflam inh 10, Chronic BCR inh inconclusive and DT40 TDP1 no CPT -4%.
`CC(C)c1ccc(C(=O)N2CCCC(c3cc(C(=O)Nc4ccc5c(c4)OCO5)no3)C2)cc1` (configuration not stated) gave TDP1 cell CPT inconclusive, IL-1B inflam inh -5 and DT40 TDP1 no CPT 21µM*.
`O=C(c1cccnc1)N1N=C(c2cccs2)CC1c1ccc(F)cc1` (configuration not stated) gave MCF10A rerep -1%, SW480 rereplic -1%, TDP1 cell CPT 6%, IL-1B inflam inh 8, Chronic BCR inh 10% and DT40 TDP1 no CPT -22%.
COc1ccc(-n2nc3ccc(NC(=O)c4ccc(C#N)cc4F)cc3n2)cc1Cl was read as TDP1 cell CPT -19% and DT40 TDP1 no CPT -1%.
Screening Cc1ccc2[nH]c(=O)c(CN(CCc3ccccc3)C(c3nnnn3Cc3ccco3)C(C)C)cc2c1 (configuration not stated) returned MCF10A rerep inconclusive, SW480 rereplic inconclusive, TDP1 cell CPT 29µM*, IL-1B inflam inh -91*, Chronic BCR inh inconclusive and DT40 TDP1 no CPT 23µM*.
Screening Cc1sc2ncnc(SCC(=O)NC(=O)c3cccn3C)c2c1C returned MCF10A rerep 26%, SW480 rereplic -1%, TDP1 cell CPT 1%, IL-1B inflam inh 55, Chronic BCR inh inconclusive and DT40 TDP1 no CPT inconclusive.
`COc1ccc([C@@H]2CC(=O)[C@@H]3CN(S(=O)(=O)c4ccc(C)cc4)[C@H](c4ccccc4)C[C@@H]3N2S(=O)(=O)c2ccccc2)cc1` gave TDP1 cell CPT -16%, IL-1B inflam inh 12 and DT40 TDP1 no CPT -7%.
For CN(c1cccc(NC(=O)c2ccc(C(C)(C)C)cc2)c1)S(C)(=O)=O the results were MCF10A rerep 0%, SW480 rereplic inconclusive, TDP1 cell CPT 23µM*, IL-1B inflam inh inconclusive, Chronic BCR inh inconclusive and DT40 TDP1 no CPT 21µM*.
Screening O=[N+]([O-])c1ccc(CNCc2cc(Cl)ccc2O)cc1 returned MCF10A rerep 10%, SW480 rereplic 11%, TDP1 cell CPT inconclusive, IL-1B inflam inh -17, Chronic BCR inh inconclusive and DT40 TDP1 no CPT inconclusive.
`Cc1ccc(NC(=O)CCC(=O)N/N=C/c2coc3ccccc3c2=O)cc1` gave MCF10A rerep 4%, SW480 rereplic -9%, TDP1 cell CPT -28%, IL-1B inflam inh 0, Chronic BCR inh inconclusive and DT40 TDP1 no CPT -21%.
Screening O=C1CC(c2ccccc2)=C(c2ccccc2)C1c1ccccc1 (configuration not stated) returned MCF10A rerep inconclusive, SW480 rereplic inconclusive, TDP1 cell CPT 29µM*, IL-1B inflam inh -8 and DT40 TDP1 no CPT inconclusive.
COc1ccc(CNS(=O)(=O)c2cc3c4c(c2)C(C)C(=O)N4CCC3)cc1 (configuration not stated) was read as MCF10A rerep inconclusive, SW480 rereplic -17%, TDP1 cell CPT -27%, IL-1B inflam inh 18, Chronic BCR inh 6% and DT40 TDP1 no CPT inconclusive.
Screening CCn1c(C)nc2cc(C(=O)N/N=C(\C)c3ccccc3O)ccc21 returned MCF10A rerep 3%, SW480 rereplic -2%, TDP1 cell CPT 3.7µM*, IL-1B inflam inh 0, Chronic BCR inh 0% and DT40 TDP1 no CPT 2.9µM*.
C=CCN1c2ccccc2Sc2cnccc21 was read as TDP1 cell CPT inconclusive, IL-1B inflam inh inconclusive and DT40 TDP1 no CPT 18µM*.
COC(=O)N/N=C/c1cn(CC(C)COc2ccccc2)c2ccccc12 (configuration not stated) was read as MCF10A rerep inconclusive, SW480 rereplic 3%, TDP1 cell CPT inconclusive, IL-1B inflam inh -22, Chronic BCR inh inconclusive and DT40 TDP1 no CPT 23µM*.
`COc1ccc(C(C)(O)c2nc(-c3cccc(NC(C)=O)c3)cs2)cc1` (configuration not stated) gave TDP1 cell CPT -72%, IL-1B inflam inh 29 and DT40 TDP1 no CPT inconclusive.
Screening COc1ccc(CSc2nc3ccccc3c(=O)[nH]2)cc1F returned MCF10A rerep 10%, SW480 rereplic 0%, TDP1 cell CPT inconclusive, IL-1B inflam inh 27, Chronic BCR inh 2% and DT40 TDP1 no CPT inconclusive.
Cn1c(=O)c2c(nc(N3CCCCCC3)n2CCSc2nc3ccccc3o2)n(C)c1=O was read as MCF10A rerep -4%, SW480 rereplic -2%, TDP1 cell CPT 7.3µM*, IL-1B inflam inh 32, Chronic BCR inh 1% and DT40 TDP1 no CPT 23µM*.
CC1CCN(S(=O)(=O)c2ccc3nc(N4CCN(c5ccccc5F)CC4)ccc3c2)CC1 was read as TDP1 cell CPT -14% and DT40 TDP1 no CPT inconclusive.
`CC(=O)Nc1ccc(C(=O)N2CCCC(c3cc(C(=O)NCc4ccc(F)cc4)no3)C2)cc1` (configuration not stated) gave TDP1 cell CPT inconclusive, IL-1B inflam inh -19 and DT40 TDP1 no CPT inconclusive.
